The values below come from article PMC9911399, “Two distinct binding modes provide the RNA-binding protein RbFox with extraordinary sequence specificity”.

Where a chain is given by its changes, count along the chain named. Over roughly 16,000 sequences, “ka relative to ugcaugu” has its median near 0.096; the highest 2% begin near 0.35. The sample as a whole holds a higher share of the highest values than the screen did.

The labels stand for the following.
T1: RBFOX1 RRM RbFoxmut (Fox-RRM*) (Homo sapiens, UniProt Q9NWB1 109-208, R118D;E147R;N151S;E152T)
T1 sequence: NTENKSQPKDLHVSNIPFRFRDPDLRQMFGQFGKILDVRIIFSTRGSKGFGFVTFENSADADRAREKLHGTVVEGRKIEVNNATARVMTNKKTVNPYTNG

B1: CUCCGAA (DNA:RNA)
RNA: GGGAGACCGGAAUUCAGAUUGUCCCUCCGAAUUAAAUCCCGUCGUAGCCACCA
DNA 1: CAATCTGAATTCCGGTCTCCC
DNA 2: TGGTGGCTACGACGGGATT
B2: UGCUACC (DNA:RNA)
RNA: B1 RNA with C25U, U26G, C28U, G29A, A30C, A31C
DNA 1: CAATCTGAATTCCGGTCTCCC
DNA 2: TGGTGGCTACGACGGGATT
B3: AAAUGCG (DNA:RNA)
RNA: B1 RNA with C25A, U26A, C27A, C28U, A30C, A31G
DNA 1: CAATCTGAATTCCGGTCTCCC
DNA 2: TGGTGGCTACGACGGGATT
B4: UGACUUC (DNA:RNA)
RNA: B1 RNA with C25U, U26G, C27A, G29U, A30U, A31C
DNA 1: CAATCTGAATTCCGGTCTCCC
DNA 2: TGGTGGCTACGACGGGATT
B5: UCAUAAU (DNA:RNA)
RNA: B1 RNA with C25U, U26C, C27A, C28U, G29A, A31U
DNA 1: CAATCTGAATTCCGGTCTCCC
DNA 2: TGGTGGCTACGACGGGATT
B6: GUGCACG (DNA:RNA)
RNA: B1 RNA with C25G, C27G, G29A, A30C, A31G
DNA 1: CAATCTGAATTCCGGTCTCCC
DNA 2: TGGTGGCTACGACGGGATT
B7: UUGCACC (DNA:RNA)
RNA: B1 RNA with C25U, C27G, G29A, A30C, A31C
DNA 1: CAATCTGAATTCCGGTCTCCC
DNA 2: TGGTGGCTACGACGGGATT
B8: AUGCACC (DNA:RNA)
RNA: B1 RNA with C25A, C27G, G29A, A30C, A31C
DNA 1: CAATCTGAATTCCGGTCTCCC
DNA 2: TGGTGGCTACGACGGGATT
B9: GUGCACC (DNA:RNA)
RNA: B1 RNA with C25G, C27G, G29A, A30C, A31C
DNA 1: CAATCTGAATTCCGGTCTCCC
DNA 2: TGGTGGCTACGACGGGATT
B10: UUGCCCG (DNA:RNA)
RNA: B1 RNA with C25U, C27G, G29C, A30C, A31G
DNA 1: CAATCTGAATTCCGGTCTCCC
DNA 2: TGGTGGCTACGACGGGATT
B11: UUGCACG (DNA:RNA)
RNA: B1 RNA with C25U, C27G, G29A, A30C, A31G
DNA 1: CAATCTGAATTCCGGTCTCCC
DNA 2: TGGTGGCTACGACGGGATT
B12: ACGUGCG (DNA:RNA)
RNA: B1 RNA with C25A, U26C, C27G, C28U, A30C, A31G
DNA 1: CAATCTGAATTCCGGTCTCCC
DNA 2: TGGTGGCTACGACGGGATT
B13: AUGCACG (DNA:RNA)
RNA: B1 RNA with C25A, C27G, G29A, A30C, A31G
DNA 1: CAATCTGAATTCCGGTCTCCC
DNA 2: TGGTGGCTACGACGGGATT
B14: AUCCACG (DNA:RNA)
RNA: B1 RNA with C25A, G29A, A30C, A31G
DNA 1: CAATCTGAATTCCGGTCTCCC
DNA 2: TGGTGGCTACGACGGGATT
B15: GUGUCUU (DNA:RNA)
RNA: B1 RNA with C25G, C27G, C28U, G29C, A30U, A31U
DNA 1: CAATCTGAATTCCGGTCTCCC
DNA 2: TGGTGGCTACGACGGGATT
B16: UGAUGGG (DNA:RNA)
RNA: B1 RNA with C25U, U26G, C27A, C28U, A30G, A31G
DNA 1: CAATCTGAATTCCGGTCTCCC
DNA 2: TGGTGGCTACGACGGGATT
B17: GGUGGAC (DNA:RNA)
RNA: B1 RNA with C25G, U26G, C27U, C28G, A31C
DNA 1: CAATCTGAATTCCGGTCTCCC
DNA 2: TGGTGGCTACGACGGGATT
B18: CGCAACA (DNA:RNA)
RNA: B1 RNA with U26G, C28A, G29A, A30C
DNA 1: CAATCTGAATTCCGGTCTCCC
DNA 2: TGGTGGCTACGACGGGATT
B19: GCACAGC (DNA:RNA)
RNA: B1 RNA with C25G, U26C, C27A, G29A, A30G, A31C
DNA 1: CAATCTGAATTCCGGTCTCCC
DNA 2: TGGTGGCTACGACGGGATT
B20: GCGAUGU (DNA:RNA)
RNA: GGGAGACCGGAAUUCAGAUUGUCCGCGAUGUUUAAAUCCCGUCGUAGCCACCA
DNA 1: CAATCTGAATTCCGGTCTCCC
DNA 2: TGGTGGCTACGACGGGATT
B21: CUCAAAA (DNA:RNA)
RNA: B1 RNA with C28A, G29A
DNA 1: CAATCTGAATTCCGGTCTCCC
DNA 2: TGGTGGCTACGACGGGATT
B22: GUCCGUG (DNA:RNA)
RNA: B1 RNA with C25G, A30U, A31G
DNA 1: CAATCTGAATTCCGGTCTCCC
DNA 2: TGGTGGCTACGACGGGATT
B23: UUGUCGU (DNA:RNA)
RNA: B20 RNA with G25U, C26U, A28U, U29C
DNA 1: CAATCTGAATTCCGGTCTCCC
DNA 2: TGGTGGCTACGACGGGATT
B24: UUGUACG (DNA:RNA)
RNA: B1 RNA with C25U, C27G, C28U, G29A, A30C, A31G
DNA 1: CAATCTGAATTCCGGTCTCCC
DNA 2: TGGTGGCTACGACGGGATT
B25: UUGUUUG (DNA:RNA)
RNA: B20 RNA with G25U, C26U, A28U, G30U, U31G
DNA 1: CAATCTGAATTCCGGTCTCCC
DNA 2: TGGTGGCTACGACGGGATT
B26: GUGUACG (DNA:RNA)
RNA: B20 RNA with C26U, A28U, U29A, G30C, U31G
DNA 1: CAATCTGAATTCCGGTCTCCC
DNA 2: TGGTGGCTACGACGGGATT
B27: UCGUUUG (DNA:RNA)
RNA: B20 RNA with G25U, A28U, G30U, U31G
DNA 1: CAATCTGAATTCCGGTCTCCC
DNA 2: TGGTGGCTACGACGGGATT
B28: GUGUCCC (DNA:RNA)
RNA: B20 RNA with C26U, A28U, U29C, G30C, U31C
DNA 1: CAATCTGAATTCCGGTCTCCC
DNA 2: TGGTGGCTACGACGGGATT
B29: GUACGUG (DNA:RNA)
RNA: B1 RNA with C25G, C27A, A30U, A31G
DNA 1: CAATCTGAATTCCGGTCTCCC
DNA 2: TGGTGGCTACGACGGGATT
B30: UUGUUGU (DNA:RNA)
RNA: B20 RNA with G25U, C26U, A28U
DNA 1: CAATCTGAATTCCGGTCTCCC
DNA 2: TGGTGGCTACGACGGGATT
B31: UCGUUUU (DNA:RNA)
RNA: B20 RNA with G25U, A28U, G30U
DNA 1: CAATCTGAATTCCGGTCTCCC
DNA 2: TGGTGGCTACGACGGGATT
B32: UCGUCGU (DNA:RNA)
RNA: B20 RNA with G25U, A28U, U29C
DNA 1: CAATCTGAATTCCGGTCTCCC
DNA 2: TGGTGGCTACGACGGGATT
B33: GUGUGUG (DNA:RNA)
RNA: B1 RNA with C25G, C27G, C28U, A30U, A31G
DNA 1: CAATCTGAATTCCGGTCTCCC
DNA 2: TGGTGGCTACGACGGGATT

This assay addresses T1, RBFOX1 RRM RbFoxmut (Fox-RRM*). Description: EMSA; HiTS-Eq, 1 nM pool, 10 min; buffer printed only for the single-RNA assays: 10 mM Tris pH 7.5, 150 mM NaCl, 3.4 mM EDTA, 0.001% NP-40, 30 C. As to conditions: tags: His6 N-terminal (pET28a); label: 5' 32P. The essentials: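 These values rest on relative association constants, computed from read-count changes of each RNA species versus the control reaction and normalised to the cognate motif. Reads came from free RNA recovered by 8% native PAGE after purified RbFox RRM (wild type or mutant) at increasing concentrations was equilibrated for 10 min in 50 µL with 1 nM of a 5′-radiolabelled pool with 7 randomized nucleotides and DNA-annealed flanks.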
A general note: Mobility shift assays separate free from complexed probe on a gel.
B1: the binding signal is 0.104 KA relative to UGCAUGU.
With B2 the figure was 0.147 KA relative to UGCAUGU; with B3, 0.104 KA relative to UGCAUGU.
With B4, the binding signal was 0.0822 KA relative to UGCAUGU.
With B5 the figure was 0.103 KA relative to UGCAUGU; with B6, 0.66 KA relative to UGCAUGU.
For B7, the binding signal is 0.181 KA relative to UGCAUGU.
For the molecule B8, the binding signal is 0.132 KA relative to UGCAUGU.
Consider B9, for which the binding signal was 0.167 KA relative to UGCAUGU.
With B10, the binding signal was 0.178 KA relative to UGCAUGU.
With B11 the figure was 0.612 KA relative to UGCAUGU; with B12, 0.182 KA relative to UGCAUGU; with B13, 0.551 KA relative to UGCAUGU.
Consider B14, for which the binding signal was 0.135 KA relative to UGCAUGU.
On to B15, for which the binding signal is 0.101 KA relative to UGCAUGU.
On to B16, for which the binding signal was 0.0449 KA relative to UGCAUGU.
To B17 belongs 0.0584 KA relative to UGCAUGU; to B18, 0.102 KA relative to UGCAUGU; to B19, 0.0832 KA relative to UGCAUGU.
For the molecule B20, the binding signal is 0.151 KA relative to UGCAUGU.
Take B21: the binding signal was 0.0819 KA relative to UGCAUGU.
With B22 the figure was 0.146 KA relative to UGCAUGU.
To B23 belongs 0.132 KA relative to UGCAUGU; to B24, 0.261 KA relative to UGCAUGU; to B25, 0.709 KA relative to UGCAUGU.
With B26 the figure was 0.441 KA relative to UGCAUGU; with B27, 0.396 KA relative to UGCAUGU.
As to B28, the binding signal is 0.101 KA relative to UGCAUGU.
To B29 belongs 0.188 KA relative to UGCAUGU; to B30, 0.21 KA relative to UGCAUGU; to B31, 0.0973 KA relative to UGCAUGU.
With B32 the figure was 0.109 KA relative to UGCAUGU; with B33, 0.532 KA relative to UGCAUGU.
